Measurements as given in ChEMBL document CHEMBL1961873, “Compounds: GSK PKIS; Assays: Nanosyn kinase panel” (2012).

Biological target: T1, Serine/threonine-protein kinase DCLK2 (Homo sapiens) (UniProt Q8N568);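 further: each value is a mean percent inhibition of DCLK2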
T1 sequence (whole entry): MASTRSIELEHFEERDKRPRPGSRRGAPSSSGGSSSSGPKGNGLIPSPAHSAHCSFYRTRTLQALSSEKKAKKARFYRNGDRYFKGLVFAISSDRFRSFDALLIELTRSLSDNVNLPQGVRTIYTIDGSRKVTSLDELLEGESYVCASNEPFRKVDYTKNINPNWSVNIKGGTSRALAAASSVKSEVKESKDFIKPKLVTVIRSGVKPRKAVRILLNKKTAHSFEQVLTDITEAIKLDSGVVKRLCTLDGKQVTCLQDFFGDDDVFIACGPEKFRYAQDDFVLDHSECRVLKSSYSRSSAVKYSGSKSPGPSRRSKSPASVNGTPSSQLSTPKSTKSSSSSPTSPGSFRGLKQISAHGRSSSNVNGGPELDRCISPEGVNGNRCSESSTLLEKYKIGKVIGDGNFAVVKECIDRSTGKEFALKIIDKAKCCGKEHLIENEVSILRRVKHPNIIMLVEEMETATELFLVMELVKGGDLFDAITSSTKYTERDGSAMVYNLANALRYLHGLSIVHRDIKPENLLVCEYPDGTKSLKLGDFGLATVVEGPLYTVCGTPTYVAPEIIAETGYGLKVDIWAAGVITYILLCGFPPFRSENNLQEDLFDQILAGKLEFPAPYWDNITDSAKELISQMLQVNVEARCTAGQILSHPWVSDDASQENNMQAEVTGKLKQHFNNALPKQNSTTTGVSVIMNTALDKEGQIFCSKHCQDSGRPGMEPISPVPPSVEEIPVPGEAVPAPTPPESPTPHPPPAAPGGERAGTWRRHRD
Details: at 1 µM

SMILES | inhibition [%]
CCc1nn2ncccc2c1-c1ccnc(NC2CC2)n1 | 2.15
COC(=O)c1sc(-n2cnc3cc(OC)c(OC)cc32)cc1OCc1ccccc1C(F)(F)F | 0.62
[O-][S+]1CCN(Cc2ccc(-c3ccc4ncnc(Nc5ccc(OCc6cccc(F)c6)c(Cl)c5)c4c3)o2)CC1 | 2.24
CCn1c(-c2nonc2N)nc2c(C#CC(C)(C)O)ncc(OC3CCNCC3)c21 | 3.29
CC(C)(CO)CNC(=O)c1ccc2c(c1)/C(=N/Nc1ccc(S(N)(=O)=O)cc1)C(=O)N2 | 1.76
CCCN1CCC(c2ccc(Nc3nc(Nc4cc(F)ccc4C(N)=O)c4cc[nH]c4n3)c(OC)c2)CC1 | 8.21
COc1ccc(-c2cc(-c3c[nH]nc3-c3ccccn3)ccn2)cc1 | 0.82
COc1ccc(-c2cc3c(N)ncnc3o2)cc1 | 0.37
COC(=O)Nc1nc2ccc(S(=O)(=O)c3ccc(NC(=O)Nc4cc(C(F)(F)F)ccc4F)cc3)cc2[nH]1 | -0.64
Fc1ccc(-c2nn3ccccc3c2-c2ccncc2)cc1 | -2.66
CN1CCC(n2cnc(-c3ccc(F)cc3)c2-c2ccnc(N)n2)CC1 | 1.94
COc1cccc(-n2ncc3c(N/N=C/c4ccc(F)cc4)ncnc32)c1 | 0.2
Fc1cccc(COc2ccc(Nc3ncnc4sc(-c5ccco5)cc34)cc2Cl)c1 | 4.98
Fc1ccc(-c2cc(-c3c[nH]nc3-c3ccccn3)ccn2)cc1 | -1.86
CCCN(CCS(C)(=O)=O)Cc1ccc(-c2ccc3ncnc(Nc4ccc(OCc5cccc(F)c5)c(Cl)c4)c3c2)o1 | 0.44
COc1cccc(-c2c[nH]c3c(N/N=C/c4ccncc4)ncnc23)c1 | 8.13
CC1=C(C(=O)Nc2cc(Cl)c3[nH]ncc3c2)C(c2ccc(C(F)(F)F)cc2)CC(=O)N1 (stereo not drawn) | 2.36

SMILES | inhibition [%]
CS(=O)(=O)CCNCc1coc(-c2ccc3ncnc(Nc4ccc(OCc5ccccc5)cc4)c3c2)c1 | 0.64
CCn1c(-c2nonc2N)nc2cnc(Oc3cccc(NC(=O)c4ccc(N(C)C)cc4)c3)cc21 | 0.72
CNC(=O)c1cc(-c2ccc(F)cc2)cc(-c2ccc(S(=O)(=O)N3CCCC3)cc2)c1N | -0.01
O=S(=O)(CCNCc1ccc(-c2ccc3ncnc(Nc4ccc(OCc5cccc(F)c5)c(Cl)c4)c3c2)o1)c1ccccc1 | 2.85
N#Cc1c(NC(=O)c2ccc(F)cc2)sc2c1CCCC2 | 5.74
CNC(=O)c1cccc(C#Cc2cncnc2Nc2ccc(OCc3cccc(F)c3)c(Cl)c2)c1 | -6.14
CCn1c(-c2nonc2N)nc2c(C#CC(C)(C)O)nc(OC[C@H](N)c3ccccc3)cc21 | 1.52
Nc1ncc(-c2cccc(S(N)(=O)=O)c2)c2scc(-c3ccc(F)c(Cl)c3)c12 | 0.61
c1ccc(COc2ccc(Nc3ncnc4ccc(-c5ccco5)cc34)cc2)cc1 | -0.08
N#Cc1c(NC(=O)CN2CCOCC2)sc2c1CCCC2 | 1.22
NS(=O)(=O)c1ccc(N/N=C2\C(=O)Nc3ccc4ncccc4c32)cc1 | 7.76
O=C(O[C@H]1CN[C@H](C#Cc2cc3ncnc(Nc4ccc(Cc5ccccc5)cc4)c3s2)C1)N1CCOCC1 | 2.31
CC(=O)Nc1cccc(C#Cc2cncnc2Nc2ccc(OCc3cccc(F)c3)c(Cl)c2)c1 | -0.73
Cc1cccc(Nc2ncc(-c3ccccc3)o2)c1 | 1.2
FC(F)(F)c1cccc(-c2nn3ncccc3c2-c2ccnc(Nc3ccc4c(c3)OCCO4)n2)c1 | -0.51
CCNC(=O)O[C@H]1CN[C@H](C#Cc2cc3ncnc(Nc4ccc(OCc5cccc(F)c5)c(Cl)c4)c3s2)C1 | 2.85
CNC(=O)c1cncc(/C=C/c2ccccc2Cl)c1 | -3.35

Biological target: MAP kinase-activated protein kinase 2 (Homo sapiens) (UniProt P49137);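 further: figures are mean inhibition values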
Sequence (P49137 whole entry, looked up): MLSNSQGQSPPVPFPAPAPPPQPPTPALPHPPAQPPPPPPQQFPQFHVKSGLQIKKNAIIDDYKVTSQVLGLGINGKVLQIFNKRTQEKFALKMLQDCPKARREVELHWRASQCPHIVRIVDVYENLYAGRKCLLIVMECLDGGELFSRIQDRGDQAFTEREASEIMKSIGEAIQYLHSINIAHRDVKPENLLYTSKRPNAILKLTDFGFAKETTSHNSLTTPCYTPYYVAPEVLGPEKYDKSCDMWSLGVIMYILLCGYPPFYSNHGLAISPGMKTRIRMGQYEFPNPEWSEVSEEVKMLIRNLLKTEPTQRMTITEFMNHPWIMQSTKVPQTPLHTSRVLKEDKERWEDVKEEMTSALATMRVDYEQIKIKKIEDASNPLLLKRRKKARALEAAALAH
Details: at 0.1 µM

SMILES | inhibition [%]
CCc1nn2ncccc2c1-c1ccnc(NC2CC2)n1 | 1.44
COC(=O)c1sc(-n2cnc3cc(OC)c(OC)cc32)cc1OCc1ccccc1C(F)(F)F | 1.81
[O-][S+]1CCN(Cc2ccc(-c3ccc4ncnc(Nc5ccc(OCc6cccc(F)c6)c(Cl)c5)c4c3)o2)CC1 | 1.68
CCn1c(-c2nonc2N)nc2c(C#CC(C)(C)O)ncc(OC3CCNCC3)c21 | 1.3
CC(C)(CO)CNC(=O)c1ccc2c(c1)/C(=N/Nc1ccc(S(N)(=O)=O)cc1)C(=O)N2 | -0.45
CCCN1CCC(c2ccc(Nc3nc(Nc4cc(F)ccc4C(N)=O)c4cc[nH]c4n3)c(OC)c2)CC1 | 1.84
COc1ccc(-c2cc(-c3c[nH]nc3-c3ccccn3)ccn2)cc1 | 2.82
COc1ccc(-c2cc3c(N)ncnc3o2)cc1 | -1.21
COC(=O)Nc1nc2ccc(S(=O)(=O)c3ccc(NC(=O)Nc4cc(C(F)(F)F)ccc4F)cc3)cc2[nH]1 | 0.59
Fc1ccc(-c2nn3ccccc3c2-c2ccncc2)cc1 | 0.22
CN1CCC(n2cnc(-c3ccc(F)cc3)c2-c2ccnc(N)n2)CC1 | 0.99
COc1cccc(-n2ncc3c(N/N=C/c4ccc(F)cc4)ncnc32)c1 | 1.96
Fc1cccc(COc2ccc(Nc3ncnc4sc(-c5ccco5)cc34)cc2Cl)c1 | 5.73
Fc1ccc(-c2cc(-c3c[nH]nc3-c3ccccn3)ccn2)cc1 | 2.53
CCCN(CCS(C)(=O)=O)Cc1ccc(-c2ccc3ncnc(Nc4ccc(OCc5cccc(F)c5)c(Cl)c4)c3c2)o1 | 3.34
COc1cccc(-c2c[nH]c3c(N/N=C/c4ccncc4)ncnc23)c1 | 2.94
CC1=C(C(=O)Nc2cc(Cl)c3[nH]ncc3c2)C(c2ccc(C(F)(F)F)cc2)CC(=O)N1 (stereo not drawn) | 4.51

SMILES | inhibition [%]
CS(=O)(=O)CCNCc1coc(-c2ccc3ncnc(Nc4ccc(OCc5ccccc5)cc4)c3c2)c1 | 1.33
CCn1c(-c2nonc2N)nc2cnc(Oc3cccc(NC(=O)c4ccc(N(C)C)cc4)c3)cc21 | 1.12
CNC(=O)c1cc(-c2ccc(F)cc2)cc(-c2ccc(S(=O)(=O)N3CCCC3)cc2)c1N | 4.47
O=S(=O)(CCNCc1ccc(-c2ccc3ncnc(Nc4ccc(OCc5cccc(F)c5)c(Cl)c4)c3c2)o1)c1ccccc1 | 2.31
N#Cc1c(NC(=O)c2ccc(F)cc2)sc2c1CCCC2 | 0.34
CNC(=O)c1cccc(C#Cc2cncnc2Nc2ccc(OCc3cccc(F)c3)c(Cl)c2)c1 | 1.01
CCn1c(-c2nonc2N)nc2c(C#CC(C)(C)O)nc(OC[C@H](N)c3ccccc3)cc21 | 0.63
Nc1ncc(-c2cccc(S(N)(=O)=O)c2)c2scc(-c3ccc(F)c(Cl)c3)c12 | 1.76
c1ccc(COc2ccc(Nc3ncnc4ccc(-c5ccco5)cc34)cc2)cc1 | 2.44
N#Cc1c(NC(=O)CN2CCOCC2)sc2c1CCCC2 | 2.32
NS(=O)(=O)c1ccc(N/N=C2\C(=O)Nc3ccc4ncccc4c32)cc1 | 0.89
O=C(O[C@H]1CN[C@H](C#Cc2cc3ncnc(Nc4ccc(Cc5ccccc5)cc4)c3s2)C1)N1CCOCC1 | 0.76
CC(=O)Nc1cccc(C#Cc2cncnc2Nc2ccc(OCc3cccc(F)c3)c(Cl)c2)c1 | -2.08
Cc1cccc(Nc2ncc(-c3ccccc3)o2)c1 | 1.15
FC(F)(F)c1cccc(-c2nn3ncccc3c2-c2ccnc(Nc3ccc4c(c3)OCCO4)n2)c1 | 0.54
CCNC(=O)O[C@H]1CN[C@H](C#Cc2cc3ncnc(Nc4ccc(OCc5cccc(F)c5)c(Cl)c4)c3s2)C1 | 1.55
CNC(=O)c1cncc(/C=C/c2ccccc2Cl)c1 | 0.55
